The record followed here is PMC7862700, “An all-to-all approach to the identification of sequence-specific readers for epigenetic DNA modifications on cytosine”.

Holding throughout (experiment): DAPPL (digital affinity profiling via proximity ligation, sequencing); 10 mM Tris-HCl pH 7.5, 50 mM NaCl, 1 mM DTT, 4% glycerol, room temperature, 30 min; GST-TFs on glutathione beads, 16-mer random dsDNA library, 0.1% formaldehyde crosslink after washing; high values mean tight binding
Holding throughout (conditions): protein: recombinant; tags: N-terminal GST; dsDNA, one strand shown

In one test the target is T1, FLI1 (Homo sapiens, UniProt Q01543 1-452).
T1 sequence: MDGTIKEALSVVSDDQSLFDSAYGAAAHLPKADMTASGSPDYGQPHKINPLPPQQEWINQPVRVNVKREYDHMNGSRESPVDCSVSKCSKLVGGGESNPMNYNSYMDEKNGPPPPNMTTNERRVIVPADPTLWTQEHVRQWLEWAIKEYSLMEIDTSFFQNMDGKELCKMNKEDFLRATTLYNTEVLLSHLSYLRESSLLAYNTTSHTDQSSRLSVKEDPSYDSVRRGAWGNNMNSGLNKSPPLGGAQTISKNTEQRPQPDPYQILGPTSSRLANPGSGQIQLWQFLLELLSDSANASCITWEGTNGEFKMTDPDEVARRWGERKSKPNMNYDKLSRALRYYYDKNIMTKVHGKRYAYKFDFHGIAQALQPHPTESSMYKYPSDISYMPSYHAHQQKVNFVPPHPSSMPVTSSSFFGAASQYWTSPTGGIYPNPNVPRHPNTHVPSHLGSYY
The procedure, abridged:
(§1)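 A tag-only sample was pooled with DNA-barcoded human transcription factors that had been expressed in yeast as GST fusions and captured on glutathione beads. The pools were incubated for 30 min at room temperature with 200 nmole of a random double-stranded 16-mer DNA library in Tris/NaCl/DTT/glycerol buffer, then washed, crosslinked with 0.1% formaldehyde, proximity-ligated (BsaI/T4 ligase, 1 h, 37 °C), PCR-amplified and sequenced on an Illumina NextSeq500. Binding signal is each hexamer's read frequency for a factor divided by its frequency for the tag-only sample.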

The target of a further test is T2, ELK1 (Homo sapiens, UniProt P19419 1-428).
T2 sequence: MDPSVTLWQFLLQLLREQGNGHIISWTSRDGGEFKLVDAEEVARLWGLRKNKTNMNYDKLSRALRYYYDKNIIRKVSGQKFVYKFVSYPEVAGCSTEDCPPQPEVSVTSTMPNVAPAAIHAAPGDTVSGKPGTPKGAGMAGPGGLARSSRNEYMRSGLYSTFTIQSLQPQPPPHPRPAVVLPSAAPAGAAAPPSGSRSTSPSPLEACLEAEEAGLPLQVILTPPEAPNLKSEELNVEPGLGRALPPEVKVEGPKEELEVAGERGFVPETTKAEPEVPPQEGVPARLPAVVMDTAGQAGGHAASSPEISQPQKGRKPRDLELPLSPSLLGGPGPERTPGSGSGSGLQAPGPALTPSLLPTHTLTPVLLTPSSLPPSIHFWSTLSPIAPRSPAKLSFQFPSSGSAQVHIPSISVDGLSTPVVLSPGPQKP
The essentials: as §1

A further test deals with T3, GABPA (Homo sapiens, UniProt Q06546 1-454).
T3 sequence: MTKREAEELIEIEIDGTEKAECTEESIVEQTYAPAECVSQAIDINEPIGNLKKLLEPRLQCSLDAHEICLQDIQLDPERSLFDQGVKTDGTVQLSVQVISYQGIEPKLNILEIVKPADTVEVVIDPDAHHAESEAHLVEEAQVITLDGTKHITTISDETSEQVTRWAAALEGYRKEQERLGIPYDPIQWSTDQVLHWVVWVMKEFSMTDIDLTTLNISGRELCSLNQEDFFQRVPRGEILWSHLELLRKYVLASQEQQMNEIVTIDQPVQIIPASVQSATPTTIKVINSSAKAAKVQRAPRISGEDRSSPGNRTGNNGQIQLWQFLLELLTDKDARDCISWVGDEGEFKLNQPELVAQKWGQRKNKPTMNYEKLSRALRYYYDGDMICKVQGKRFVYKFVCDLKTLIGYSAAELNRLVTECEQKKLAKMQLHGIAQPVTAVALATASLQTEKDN
The procedure, abridged: as §1

For another test, the target named is T4, ERG (Homo sapiens, UniProt P11308 1-479).
T4 sequence: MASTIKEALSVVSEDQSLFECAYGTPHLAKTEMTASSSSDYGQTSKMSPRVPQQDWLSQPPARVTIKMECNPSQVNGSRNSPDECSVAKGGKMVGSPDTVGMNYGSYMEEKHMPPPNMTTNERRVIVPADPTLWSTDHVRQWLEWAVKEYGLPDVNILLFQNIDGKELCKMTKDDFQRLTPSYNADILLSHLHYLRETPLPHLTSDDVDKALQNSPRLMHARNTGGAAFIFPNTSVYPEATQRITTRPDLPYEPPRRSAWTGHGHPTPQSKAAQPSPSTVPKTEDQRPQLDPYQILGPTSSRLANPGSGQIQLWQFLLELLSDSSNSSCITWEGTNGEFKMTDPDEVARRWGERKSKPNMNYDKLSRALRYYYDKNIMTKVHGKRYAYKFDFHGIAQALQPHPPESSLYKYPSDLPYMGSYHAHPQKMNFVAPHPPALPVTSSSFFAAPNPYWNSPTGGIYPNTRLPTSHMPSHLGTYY
The essentials: as §1

The next test deals with ELF1 (Homo sapiens, UniProt P32519 1-619). The essentials: as §1
ELF1, sequence (P32519 whole entry): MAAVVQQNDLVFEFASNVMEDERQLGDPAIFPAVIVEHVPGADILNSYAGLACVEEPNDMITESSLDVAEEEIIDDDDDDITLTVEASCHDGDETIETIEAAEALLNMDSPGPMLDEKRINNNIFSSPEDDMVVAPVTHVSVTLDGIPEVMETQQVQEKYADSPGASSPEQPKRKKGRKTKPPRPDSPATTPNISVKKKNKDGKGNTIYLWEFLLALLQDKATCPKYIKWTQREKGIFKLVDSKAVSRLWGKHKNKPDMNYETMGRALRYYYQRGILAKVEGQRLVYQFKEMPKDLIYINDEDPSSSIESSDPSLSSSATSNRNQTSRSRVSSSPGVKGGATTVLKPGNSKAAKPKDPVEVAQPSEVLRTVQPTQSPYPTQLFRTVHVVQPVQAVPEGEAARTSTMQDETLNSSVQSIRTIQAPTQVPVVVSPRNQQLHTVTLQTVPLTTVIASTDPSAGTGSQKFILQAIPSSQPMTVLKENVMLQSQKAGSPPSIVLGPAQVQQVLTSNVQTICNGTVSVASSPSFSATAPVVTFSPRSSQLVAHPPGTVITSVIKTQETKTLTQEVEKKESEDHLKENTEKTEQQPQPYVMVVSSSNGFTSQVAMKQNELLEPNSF
The next test deals with T5, EHF (Homo sapiens, UniProt Q9NZC4 1-300).
T5 sequence: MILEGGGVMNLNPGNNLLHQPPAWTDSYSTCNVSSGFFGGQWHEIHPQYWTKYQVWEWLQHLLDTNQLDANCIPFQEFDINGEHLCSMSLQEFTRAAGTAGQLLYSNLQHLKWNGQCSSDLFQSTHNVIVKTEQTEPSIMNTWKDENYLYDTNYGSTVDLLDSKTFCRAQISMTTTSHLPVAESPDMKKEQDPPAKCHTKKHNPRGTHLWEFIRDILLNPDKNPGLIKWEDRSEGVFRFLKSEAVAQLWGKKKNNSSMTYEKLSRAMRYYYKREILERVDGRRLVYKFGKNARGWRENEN
The procedure, abridged:
as §1

Another test concerns the target SPI1 (Homo sapiens, UniProt P17947 1-270). The essentials:
as §1

A further test concerns the target SPIB (Homo sapiens, UniProt Q01892 1-262). The essentials:
as §1

The target of a further test is T6, FEV (Homo sapiens, UniProt Q99581 1-238).
T6 sequence: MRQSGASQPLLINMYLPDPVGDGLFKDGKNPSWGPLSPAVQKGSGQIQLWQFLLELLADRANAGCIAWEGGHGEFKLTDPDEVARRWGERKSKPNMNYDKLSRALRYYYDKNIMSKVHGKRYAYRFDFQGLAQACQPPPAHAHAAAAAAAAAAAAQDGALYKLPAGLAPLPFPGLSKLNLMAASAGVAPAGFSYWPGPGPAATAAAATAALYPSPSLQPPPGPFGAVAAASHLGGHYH
The procedure, abridged:
as §1

The next test has as its target ETV5 (Homo sapiens, UniProt P41161 1-510). The procedure, abridged: as §1
A further test has as its target ELF4 (Homo sapiens, UniProt Q99607 1-663). The procedure, abridged:
as §1

For a further test, the target named is ETV1 (Homo sapiens, UniProt P50549 1-477). The essentials: as §1
ETV1, sequence (P50549 whole entry): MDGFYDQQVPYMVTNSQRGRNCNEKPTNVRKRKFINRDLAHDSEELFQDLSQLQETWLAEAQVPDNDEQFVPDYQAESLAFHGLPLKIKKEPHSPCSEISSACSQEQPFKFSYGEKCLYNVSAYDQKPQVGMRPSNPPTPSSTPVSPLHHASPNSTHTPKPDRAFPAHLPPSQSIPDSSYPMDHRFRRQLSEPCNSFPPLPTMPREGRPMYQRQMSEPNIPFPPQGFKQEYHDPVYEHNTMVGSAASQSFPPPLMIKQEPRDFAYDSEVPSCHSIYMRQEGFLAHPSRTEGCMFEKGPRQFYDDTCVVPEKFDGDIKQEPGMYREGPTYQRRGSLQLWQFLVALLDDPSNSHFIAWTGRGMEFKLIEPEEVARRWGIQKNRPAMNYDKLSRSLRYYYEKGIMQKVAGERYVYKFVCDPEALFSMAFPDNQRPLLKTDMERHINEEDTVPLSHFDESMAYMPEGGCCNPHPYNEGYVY
The next test concerns the target T7, ERF (Homo sapiens, UniProt P50548 1-548).
T7 sequence: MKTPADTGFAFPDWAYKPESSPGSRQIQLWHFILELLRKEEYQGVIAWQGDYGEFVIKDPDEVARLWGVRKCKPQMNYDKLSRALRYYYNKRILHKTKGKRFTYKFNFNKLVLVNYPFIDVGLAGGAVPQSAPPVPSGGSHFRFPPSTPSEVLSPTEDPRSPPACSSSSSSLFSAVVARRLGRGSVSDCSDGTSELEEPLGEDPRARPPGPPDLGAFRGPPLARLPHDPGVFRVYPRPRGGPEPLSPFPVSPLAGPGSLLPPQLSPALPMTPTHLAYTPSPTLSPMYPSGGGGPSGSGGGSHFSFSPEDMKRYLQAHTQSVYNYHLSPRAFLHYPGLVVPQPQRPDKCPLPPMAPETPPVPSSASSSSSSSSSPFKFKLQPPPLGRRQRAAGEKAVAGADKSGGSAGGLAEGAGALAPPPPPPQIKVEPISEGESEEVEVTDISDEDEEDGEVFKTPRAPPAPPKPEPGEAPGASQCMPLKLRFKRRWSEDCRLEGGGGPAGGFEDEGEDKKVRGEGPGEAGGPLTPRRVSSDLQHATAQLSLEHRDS
The procedure, abridged:
as §1

In another test the target is T8, ETV3L (Homo sapiens, UniProt Q6ZN32 1-361).
T8 sequence: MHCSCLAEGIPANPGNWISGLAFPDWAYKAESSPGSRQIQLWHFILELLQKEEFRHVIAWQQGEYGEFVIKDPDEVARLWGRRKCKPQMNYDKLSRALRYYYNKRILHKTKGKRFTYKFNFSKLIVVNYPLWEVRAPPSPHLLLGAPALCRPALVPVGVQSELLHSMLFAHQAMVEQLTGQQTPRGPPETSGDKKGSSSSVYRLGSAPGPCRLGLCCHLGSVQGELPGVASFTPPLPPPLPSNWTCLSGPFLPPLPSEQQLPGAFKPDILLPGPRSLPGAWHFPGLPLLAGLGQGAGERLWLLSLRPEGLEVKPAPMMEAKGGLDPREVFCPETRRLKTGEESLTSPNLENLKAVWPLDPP
The procedure, abridged: as §1

The target of a further test is T9, ETS2 (Homo sapiens, UniProt P15036 1-469).
T9 sequence: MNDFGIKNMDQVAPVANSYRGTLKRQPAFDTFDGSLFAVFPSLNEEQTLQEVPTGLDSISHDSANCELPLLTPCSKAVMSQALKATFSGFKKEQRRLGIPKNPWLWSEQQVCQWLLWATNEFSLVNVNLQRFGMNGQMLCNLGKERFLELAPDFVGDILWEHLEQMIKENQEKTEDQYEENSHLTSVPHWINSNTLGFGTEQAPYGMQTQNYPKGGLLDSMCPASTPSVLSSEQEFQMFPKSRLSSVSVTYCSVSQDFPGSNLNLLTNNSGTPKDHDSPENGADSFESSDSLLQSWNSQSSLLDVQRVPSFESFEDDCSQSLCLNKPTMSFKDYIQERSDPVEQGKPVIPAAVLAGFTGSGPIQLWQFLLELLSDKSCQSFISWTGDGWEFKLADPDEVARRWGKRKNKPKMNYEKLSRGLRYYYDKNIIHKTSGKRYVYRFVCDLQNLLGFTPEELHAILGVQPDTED
The essentials:
as §1

Another test deals with T10, SPDEF (Homo sapiens, UniProt O95238 1-335).
T10 sequence: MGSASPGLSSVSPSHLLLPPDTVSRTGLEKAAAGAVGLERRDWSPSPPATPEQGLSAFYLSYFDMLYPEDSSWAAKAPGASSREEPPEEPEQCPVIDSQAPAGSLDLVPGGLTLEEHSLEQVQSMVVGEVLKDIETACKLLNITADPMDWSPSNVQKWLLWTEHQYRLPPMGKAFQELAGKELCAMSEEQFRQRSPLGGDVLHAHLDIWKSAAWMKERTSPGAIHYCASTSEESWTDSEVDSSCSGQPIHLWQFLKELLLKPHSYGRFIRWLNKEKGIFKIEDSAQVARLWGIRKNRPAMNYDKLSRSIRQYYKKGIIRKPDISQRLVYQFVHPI
The procedure, abridged:
as §1

The next test deals with T11, ELF5 (Homo sapiens, UniProt Q9UKW6-2 1-255).
T11 sequence: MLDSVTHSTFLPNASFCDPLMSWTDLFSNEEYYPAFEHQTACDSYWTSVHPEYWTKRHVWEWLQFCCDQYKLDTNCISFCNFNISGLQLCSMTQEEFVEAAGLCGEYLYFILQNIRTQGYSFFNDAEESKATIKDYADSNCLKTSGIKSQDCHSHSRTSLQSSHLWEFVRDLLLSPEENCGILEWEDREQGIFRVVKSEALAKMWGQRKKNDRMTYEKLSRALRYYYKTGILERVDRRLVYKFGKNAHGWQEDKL
The procedure, abridged:
as §1

The target in a further test is T12, ETV3 (Homo sapiens, UniProt P41162-2 1-143).
T12 sequence: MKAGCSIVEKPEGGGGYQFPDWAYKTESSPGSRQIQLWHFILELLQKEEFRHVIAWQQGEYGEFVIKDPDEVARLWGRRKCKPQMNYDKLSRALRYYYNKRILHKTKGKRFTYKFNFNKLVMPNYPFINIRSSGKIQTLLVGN
The essentials:
as §1

A further test deals with ETV6 (Homo sapiens, UniProt P41212 1-452). The procedure, abridged: as §1
ETV6, sequence (P41212 whole entry): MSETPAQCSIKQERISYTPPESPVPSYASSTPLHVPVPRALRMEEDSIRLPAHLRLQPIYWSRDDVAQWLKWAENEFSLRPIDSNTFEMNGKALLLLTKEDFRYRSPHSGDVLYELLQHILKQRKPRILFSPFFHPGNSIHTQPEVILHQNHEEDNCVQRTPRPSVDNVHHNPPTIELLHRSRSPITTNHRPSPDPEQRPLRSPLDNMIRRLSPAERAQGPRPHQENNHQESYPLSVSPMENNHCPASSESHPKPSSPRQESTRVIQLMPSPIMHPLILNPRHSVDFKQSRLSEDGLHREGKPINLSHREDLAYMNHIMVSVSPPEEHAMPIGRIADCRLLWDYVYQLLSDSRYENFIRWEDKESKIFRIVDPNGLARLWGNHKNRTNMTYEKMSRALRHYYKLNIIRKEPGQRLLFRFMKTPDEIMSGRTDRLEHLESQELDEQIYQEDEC

SPIB, sequence (Q01892 whole entry): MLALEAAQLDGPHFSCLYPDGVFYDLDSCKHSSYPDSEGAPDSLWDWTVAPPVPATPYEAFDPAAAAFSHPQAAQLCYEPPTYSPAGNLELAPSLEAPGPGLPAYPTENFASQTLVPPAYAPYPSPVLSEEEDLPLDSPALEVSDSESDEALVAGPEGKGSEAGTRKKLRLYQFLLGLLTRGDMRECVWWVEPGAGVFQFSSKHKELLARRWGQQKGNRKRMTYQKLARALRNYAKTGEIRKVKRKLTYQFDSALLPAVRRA
ETV5, sequence (P41161 whole entry): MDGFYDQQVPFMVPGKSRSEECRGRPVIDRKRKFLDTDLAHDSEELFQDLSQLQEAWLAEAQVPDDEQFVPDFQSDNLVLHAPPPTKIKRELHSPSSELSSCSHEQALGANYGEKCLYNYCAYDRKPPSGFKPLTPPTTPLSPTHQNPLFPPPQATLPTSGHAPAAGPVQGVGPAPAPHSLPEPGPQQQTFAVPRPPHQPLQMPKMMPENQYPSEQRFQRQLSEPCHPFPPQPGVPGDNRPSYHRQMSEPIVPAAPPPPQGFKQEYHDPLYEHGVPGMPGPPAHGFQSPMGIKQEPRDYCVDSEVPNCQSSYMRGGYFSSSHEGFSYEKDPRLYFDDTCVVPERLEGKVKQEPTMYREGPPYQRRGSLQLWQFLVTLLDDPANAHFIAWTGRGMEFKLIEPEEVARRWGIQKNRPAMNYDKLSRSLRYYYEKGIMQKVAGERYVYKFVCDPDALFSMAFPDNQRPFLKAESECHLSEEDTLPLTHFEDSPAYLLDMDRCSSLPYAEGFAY
ELF4, sequence (Q99607 whole entry): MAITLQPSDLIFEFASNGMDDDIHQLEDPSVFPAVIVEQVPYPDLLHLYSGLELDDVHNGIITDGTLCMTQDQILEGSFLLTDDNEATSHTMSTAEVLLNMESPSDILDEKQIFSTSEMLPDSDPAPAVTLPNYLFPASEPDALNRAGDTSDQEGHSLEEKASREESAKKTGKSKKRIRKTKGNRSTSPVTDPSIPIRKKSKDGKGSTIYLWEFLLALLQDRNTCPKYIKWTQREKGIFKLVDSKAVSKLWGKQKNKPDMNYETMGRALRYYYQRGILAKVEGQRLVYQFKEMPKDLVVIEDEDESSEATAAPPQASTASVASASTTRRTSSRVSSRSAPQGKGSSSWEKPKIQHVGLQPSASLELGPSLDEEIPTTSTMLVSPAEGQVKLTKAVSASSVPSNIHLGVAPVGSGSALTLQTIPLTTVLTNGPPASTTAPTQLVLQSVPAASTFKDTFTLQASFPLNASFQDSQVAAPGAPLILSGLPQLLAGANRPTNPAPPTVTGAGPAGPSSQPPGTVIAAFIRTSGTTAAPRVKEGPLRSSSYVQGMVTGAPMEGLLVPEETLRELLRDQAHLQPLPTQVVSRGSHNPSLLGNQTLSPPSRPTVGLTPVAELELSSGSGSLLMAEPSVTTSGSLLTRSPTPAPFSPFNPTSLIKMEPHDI

Regarding ACCGCA, the binding signal with FLI1 is 1.17 fold enrichment (6-mer frequency, TF over GST control); in the test with ELK1 it was 1.14 fold enrichment (6-mer frequency, TF over GST control); in the test with GABPA it was 1.16 fold enrichment (6-mer frequency, TF over GST control); in the test with ERG, 1.11 fold enrichment (6-mer frequency, TF over GST control); with ELF1, 1.15 fold enrichment (6-mer frequency, TF over GST control); in the test with EHF, 1.23 fold enrichment (6-mer frequency, TF over GST control). Moreover, the binding signal is 1.2 fold enrichment (6-mer frequency, TF over GST control) with SPI1; 1.16 fold enrichment (6-mer frequency, TF over GST control) with SPIB; 1.17 fold enrichment (6-mer frequency, TF over GST control) with FEV; 1.13 fold enrichment (6-mer frequency, TF over GST control) with ETV5; 1.15 fold enrichment (6-mer frequency, TF over GST control) in the test with ELF4; 1.17 fold enrichment (6-mer frequency, TF over GST control) with ETV1. For the same sequence, the binding signal with ERF was 1.11 fold enrichment (6-mer frequency, TF over GST control); with ETV3L, 1.12 fold enrichment (6-mer frequency, TF over GST control); in the test with ETS2 it was 1.18 fold enrichment (6-mer frequency, TF over GST control); with SPDEF it was 1.13 fold enrichment (6-mer frequency, TF over GST control); with ELF5, 1.1 fold enrichment (6-mer frequency, TF over GST control); in the test with ETV3, 1.09 fold enrichment (6-mer frequency, TF over GST control). In the test with ETV6, the binding signal is 1.15 fold enrichment (6-mer frequency, TF over GST control).
